Nrf2 ARE act: activates Nrf2 signaling | AREc32 ARE-luciferase reporter (MCF7-derived line), luminescence, 24 h | Potency, µM (series often up to 46.1 µM), hits mostly activators | 0.31% of 410,000 active | AID 624171; also: nearly all actives have a fitted effect of over 65% in size
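AREc32 cells carrying an ARE-driven firefly luciferase, 1000 cells/well in OPTI-MEM with 5% FBS, dosed after overnight attachment and incubated 24 hr at 37 deg C. Steady-Glo luminescence read after 30 min at RT.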
TrxR1 inh: blocks rat thioredoxin reductase 1. O89049. recombinant rTrxR1, NADPH fluorescence consumption, selenite substrate. Potency, µM (series often up to 114 µM), usual class: inhibitors. 1% of 390,000 active; also: nearly all actives have a fitted effect of over 65% in size
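Rat TrxR1 (90 nM in the dispensed reagent) was pre-reduced with 400 uM NADPH for 5 min at room temperature, then incubated with compound for 15 min. After 400 uM selenite was added, NADPH fluorescence (Ex 340/Em 450 nm) was followed for 8 min.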
GALK inhibitor: blocks human galactokinase activity | 0.007% of 270,000 active | AID 1868 | P51570 | Potency, µM (doses to about 57.5 µM), most hits filed as inhibitors | Purified GALK, Kinase-Glo residual ATP luminescence
Target sequence (P51570 whole entry, looked up): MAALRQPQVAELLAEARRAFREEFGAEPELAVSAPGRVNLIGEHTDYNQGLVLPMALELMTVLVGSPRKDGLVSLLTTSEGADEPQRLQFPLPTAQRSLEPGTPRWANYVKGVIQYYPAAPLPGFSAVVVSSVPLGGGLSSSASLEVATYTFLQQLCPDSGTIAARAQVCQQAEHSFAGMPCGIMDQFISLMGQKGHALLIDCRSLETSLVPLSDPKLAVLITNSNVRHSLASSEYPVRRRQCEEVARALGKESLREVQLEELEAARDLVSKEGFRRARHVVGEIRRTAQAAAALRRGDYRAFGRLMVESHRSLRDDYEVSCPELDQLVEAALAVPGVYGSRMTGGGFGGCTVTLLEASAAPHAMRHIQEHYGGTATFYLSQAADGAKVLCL
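ATP-depletion format; final 35 uM ATP, 100 uM D-galactose, 5 nM enzyme; pH 8.0 HEPES/Mg2+ buffer; 60 min RT; luminescence read 10 min after detection reagent.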
TrxR1 substrate: substrates of rat thioredoxin reductase 1. AID 588456. Potency, µM (top dose mostly 114 µM). O89049. 0.01% of 390,000 active. purified TrxR1 substrate turnover, NADPH consumption readout; also: nearly all actives have a fitted effect of over 50% in size
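Rat TrxR1, dispensed at 90 nM, was prereduced with 400 uM NADPH (final) for 5 min at ~22 deg C, then incubated with compound 15 min before 400 uM selenite. A first-read NADPH fluorescence drop versus no-compound background flagged substrates.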
Nrf2 inh: blocks Nrf2 signaling; A549 ARE-Fluc reporter, luciferase luminescence, 18-24 h; 2.1% of 360,000 active; Potency, µM (top dose mostly 46 µM), usual class: inhibitors; also: nearly all actives have a fitted effect of over 60% in size
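In this cell-based qHTS, ARE-driven firefly luciferase in A549 cells reports Nrf2 activity; the luminescent signal after BugLite lysis is the measured value, with a prior CellTiter-Fluor read for cell health.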
A549 viability: A549 cytotoxicity, counter-screen for Nrf2 inhibitors; A549 ARE-Fluc cells, CellTiter-Fluor viability, 18-24 h; Potency, µM (series often up to 46 µM), usual class: inhibitors; 0.16% of 390,000 active; AID 504648
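A549 ARE_Fluc cells in 5% FBS OPTI-MEM were exposed to compounds in concentration-response for 18-24 h at 37 deg C. Viability was read by CellTiter-Fluor fluorescence (Ex 405/Em 525) after 30 min, before the luciferase read.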
Numbers stand for hits; i = inactive; ? = inconclusive; nt = no result given; [ ] = another dose, or the depositor's remark. Rows were chosen to be rich in hits. Some 3% of all compounds tested hit in one or more screens of this group. Calls follow the shape of the dose curve; as a rule, active = well fitted curve in the direction sought with a large enough effect; inconclusive = small, poorly fitted or top-dose-only effect, or another doubt; inactive = no such curve, though single readings can be large; an effect the other way counts as inactive or inconclusive.

SMILES	Nrf2 ARE act	TrxR1 inh	GALK inhibitor	TrxR1 substrate	Nrf2 inh	A549 viability
O=C(N/N=C/c1cccnc1)c1cccc(NC(=O)c2ccc(Cl)cc2)c1	i	i	i	i	18.4µM	i
Cc1ccc(S(=O)(=O)CCC(=O)N(CCCN2CCOCC2)c2nc3ccccc3s2)cc1	12.6µM	28.2µM	nt	i	?	i
Oc1cccc(C2c3[nH]c4ccccc4c3CCN2Cc2ccoc2)c1 (stereo not given)	i	40µM	i	i	i	i
O=C1CC(c2cccc([N+](=O)[O-])c2)c2cc3c(cc2N1)CCC3 (stereo not given)	i	i	i	i	14.6µM	?
O=C(/C=C/c1ccccc1Cl)c1ccccc(=O)c1O	?	35.5µM	nt	i	?	?
N#C/C(=C\c1ccco1)C(=O)NCc1ccccc1	i	i	i	i	i	i
CN(C)CCNc1nc(-c2ccco2)c2c(c1C#N)CC(C)(C)OC2	i	?	i	i	i	nt
COc1cc2c(cc1O)CC[C@@H]1[C@@H]2CC[C@]2(C)[C@@H](O)CC[C@@H]12	i	i	i	i	9.2µM	i
O=c1c2cc([N+](=O)[O-])cc([N+](=O)[O-])c2[nH]n1-c1ccccc1	i	i	i	i	i	16.4µM
O=C(c1ccc(Cl)cc1)N1CCCCC1CCN1CCOCC1 (stereo not given)	i	i	nt	i	i	i
NS(=O)(=O)c1ccc(CCNC(=O)c2ccc([N+](=O)[O-])s2)cc1	i	i	i	i	9.2µM	?
Cc1ccccc1OC(C)C(=O)NCCNC(=O)C(C)Oc1ccccc1C (stereo not given)	nt	i	nt	i	i	i
COc1cccc(NC(=O)CN(C)C(=O)c2cccc(S(=O)(=O)N3CCN(c4ccc(F)cc4)CC3)c2)c1	i	i	nt	i	?	i
CC1Cc2cc(S(=O)(=O)N3CCC(C(=O)Nc4ccccn4)CC3)ccc2N1C(=O)C1CCC1 (stereo not given)	i	i	i	i	14.6µM	i
Cc1ccc(Cl)cc1N1CCN(CCCNC(=O)C2COc3ccccc3C2)CC1 (stereo not given)	i	i	nt	i	nt	i
COc1ccccc1NC(=O)c1csc2c1CCCC2	i	i	i	i	i	i
Cc1ccc(C(=O)N2CCC(C(=O)c3ccc(F)cc3)CC2)cc1	i	i[2.29 µM]	nt	i[2.29 µM]	?	i
CCOc1ccc(CN(C(=O)/C=C/c2ccco2)C2CCS(=O)(=O)C2)cc1 (stereo not given)	i	?	i	i	i	i
CCCCOC(=O)/C=C\C(=O)OCCCC	i	i	i	i	i	i
O=C(c1cnn2c(C(F)(F)F)cc(-c3ccccc3)nc12)N1CCCCC1c1cccnc1 (stereo not given)	i	i	i	i	?	i
O=C(Nc1ccc(S(=O)(=O)Nc2ccccc2)cc1)c1ccc(CN2CCOCC2)cc1	i	i	i	i	4.11µM	i
CC(=O)N1CCCc2ccc(NC(=O)c3ccc(OC(C)C)cc3)cc21	i	i	nt	i	nt	i
CCc1nn(CCCC(=O)N2CCN(c3cccc(OC)c3)CC2)c(=O)c2cc3occc3n12	i	i	nt	i	i	i
COc1ccc(C(C)=O)cc1COC(=O)c1cc(=O)c2ccccc2o1	i	12.6µM	i	i[0.0914 µM]	i	i
COc1cc2c(NC3CCN(C)CC3)nc(N3CCCN(C)CC3)nc2cc1OCCOCCN(C)C	nt	?	nt	i	nt	nt
SMILES	Nrf2 ARE act	TrxR1 inh	GALK inhibitor	TrxR1 substrate	Nrf2 inh	A549 viability
COc1ccc(-n2nc(C#N)c(Cl)cc2=O)cc1	?	6.3µM	i	i	?	i
OC1C(Br)=Cc2ccccc21 (stereo not given)	nt	i	nt	i[0.0914 µM]	nt	nt
CCOC(=O)c1cc(-c2ccc(C)cc2)n(CC(=O)Nc2ccc(OC)c(Cl)c2)c1C	i	i	nt	i	?	?
Cc1ccccc1NC1=CC(=O)CC(C)(C)C1	i	i	i	i	nt	i
C#Cc1nc(Nc2cccc(Cl)c2)nc(NC2CCCC2)n1	nt	nt	nt	nt	?	i
CCOc1ccccc1C(=O)NC1CCN(CC(=O)Nc2cc(OC)ccc2OC)CC1	i	i	i	i	23.1µM	i
O=C(c1ccccc1)c1ccc2nc(-c3ccc(NC(=O)c4ccccc4Br)cc3)[nH]c2c1	i	i	i	i	?	i
CCOC(=O)c1sc(=S)n(C)c1NC(=O)c1ccc(F)cc1	i	?	i	i	23.1µM	i
C[C@@H](O)[C@H]1C(=O)N2C(C(=O)O)=C(SCCN=CN)C[C@H]12	nt	i	nt	i	nt	nt
COc1cc(/C=C2\C(=O)ON=C2c2ccc(Cl)cc2)ccc1O	i	20µM	nt	i	i	i
COc1ccc2sc3ccccc3c(=O)c2c1OC	11.2µM	i	i	i	?	i
Cc1ccc(C(=O)NCC(=O)OC(C(=O)Nc2cc(C(F)(F)F)ccc2Cl)c2ccccc2)cc1 (stereo not given)	nt	nt	nt	nt	?	i
O=C(C[n+]1cccc2cccc(O)c21)c1ccc2ccccc2c1	nt	i	nt	i	nt	nt
CCc1nc(SCC(=O)Nc2nnc(CC)s2)c2c(C)c(C)sc2n1	i	i	i	i	i	i
Cc1c(CN(C)C(=O)CSc2nc(-c3ccco3)cc(C(F)(F)F)n2)cnn1C	i	i	i	i	16µM	i
Cc1ccc(NC(c2nnc(-c3ccccc3)o2)c2ccccc2F)c([N+](=O)[O-])c1 (stereo not given)	?	i	nt	i	?	i
COc1ccc(-c2nc(C#N)c(N3CCc4ccccc4C3)o2)cc1OC	i	i	i	i	20.6µM	i
CC(C)NC(=O)c1cc(-c2ccco2)nn1-c1ccc(Cl)cc1	i	20µM	i	i	i	i
C=CCn1c(SCC(=O)N2CCN(CCO)CC2)nc2sc3c(c2c1=O)CCC3	i	i	i	i	i	i
Cc1ccccc1NC(=S)NCCSc1ccc(Cl)cc1	i	i	i	i	23.1µM	i
Nc1cc(=O)nc(SCC(=O)Nc2ccccc2)n1CCc1ccccc1	i	i	nt	i[11.4 µM]	i	i
Cc1c(C(=O)N2CCc3ccccc3C2)sc2nc(-c3ccccc3)cn12	i	i	i	i	i	i[1.84 µM]
COc1ccc(-c2nc3ccc(NC(=O)COC(C)=O)cc3c(=O)n2Cc2ccccc2)cc1COc1ccc(NC(C)=O)cc1	nt	35.5µM	nt	i	?	i
CC(C)N(Cc1nccn1C)C(=O)c1cc(COc2ccc3ncccc3c2)on1	i	i	i	i	13µM	i
CC(=O)c1c(C(C)=O)c(C)n(-c2nc(-c3ccc(Br)cc3)c(C)s2)c1C	i	i	i	i	25.9µM	?
Nc1ccc(N2CCCCC2)c2nonc12	i	?	i	50.1µM	?	i
O=S(Cc1ccc(Br)cc1)Cc1nnc(SCc2c(F)cccc2Cl)n1-c1ccccc1 (stereo not given)	i	i	nt	i	?	?
